Source: PubChem BioAssay AID1851 (National Center for Advancing Translational Sciences (NCATS), 2009)
Where “and” joins values, the source holds several entries; their conditions need not be identical. Identical values can stand only once. Out of some 16,000 compounds screened, about 5,800 (36%) were called active. Roughly 23% stayed inconclusive and do not appear here. Calls follow the shape of the dose curve; as a rule, active = well fitted curve in the direction sought with a large enough effect; inconclusive = small, poorly fitted or top-dose-only effect, or effect the other way; inactive = no such curve, though single readings can be large or run the other way. The list shows a part of the results. A structure can be active in one record and inactive in another.

The molecules below were run against Cytochrome P450 2C19 (Homo sapiens) (UniProt P33261) (assay: Cytochrome panel assay with activity outcomes). Settings: recombinant CYP, pro-luciferin dealkylation, luminescence, p450-cyp2c19; series mostly up to 57.1 µM.
% is scaled to controls: 0 for no effect and ±100 for the full control effect.

Sequence of Cytochrome P450 2C19 (Homo sapiens) (P33261 whole entry, looked up): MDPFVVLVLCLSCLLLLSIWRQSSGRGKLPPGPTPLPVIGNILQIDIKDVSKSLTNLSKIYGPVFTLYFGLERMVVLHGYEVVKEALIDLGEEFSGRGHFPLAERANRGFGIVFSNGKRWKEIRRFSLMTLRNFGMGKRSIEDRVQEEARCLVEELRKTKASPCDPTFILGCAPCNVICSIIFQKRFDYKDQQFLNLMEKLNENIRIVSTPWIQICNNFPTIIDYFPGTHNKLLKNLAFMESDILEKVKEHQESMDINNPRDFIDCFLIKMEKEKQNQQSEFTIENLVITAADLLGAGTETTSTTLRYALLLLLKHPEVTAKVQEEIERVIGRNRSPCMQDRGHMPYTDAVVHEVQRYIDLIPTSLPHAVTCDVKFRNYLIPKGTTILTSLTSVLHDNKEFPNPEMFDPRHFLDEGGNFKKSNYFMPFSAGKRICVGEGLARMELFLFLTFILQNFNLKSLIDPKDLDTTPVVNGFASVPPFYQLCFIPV

AC50, active:
CSc1nc2cc(S(=O)(=O)N3CCCCC3)ccc2s1 1.26 µM, CC(C)COCC1CC2(CC(C)(c3csc(N)n3)OC2=O)C(=O)O1 (stereo not drawn) 15.8 µM, COc1ccc(CNC(=O)CN(CC2CCCO2)C(=O)CNS(=O)(=O)c2ccccc2)cc1 (stereo not drawn) 14.1 µM, Cc1ccccc1-c1cc(Nc2ccc(F)cc2)ncn1 0.631 µM, CC(NC(=O)c1ccccc1)c1nc2ccccc2n1Cc1ccccc1F (stereo not drawn) 8.91 µM, CCC(C(=O)NC(C)(C)C)N(C(=O)Cn1nnc(-c2cccs2)n1)c1cnc2ccccc2c1 (stereo not drawn) 31.6 µM, COc1ccc(-n2nnnc2/C=C\Nc2ccccc2C(=O)c2ccccc2)cc1 0.316 µM, O=C1N/C(=C\c2ccc(N3CCOCC3)c(F)c2)C(=O)N1Cc1ccccc1 14.1 µM, O=C(CCNS(=O)(=O)c1cccs1)N1CCCCCC1 3.16 µM, Cc1cc(C)n(-c2cc(N3CCN(C(=O)c4ccc(C(C)(C)C)cc4)CC3)ccc2[N+](=O)[O-])n1 2.82 µM, O=S(=O)(Nc1ccc(Cc2ccncc2)cc1)c1ccc(Cl)c(Cl)c1 0.0251 µM, O=C(Cc1ccc(Br)cc1)Nc1ccccc1Sc1ccccc1 0.178 µM, COc1ccc(-c2cc(C(F)(F)F)n3nc(C(=O)N4CCCCC4)cc3n2)cc1 14.1 µM, COc1ccc(OC)c2[nH]c(=O)c(CCNC(=O)C3CCCCC3)cc12 10 µM, COc1ccc(CCNC(=O)c2ccccc2NC(=O)c2ccco2)cc1OC 11.2 µM, CCC(=O)NC(=S)Nc1ccc(NC(=O)COc2ccc(Cl)cc2Cl)cc1 2.82 µM, CN1/C(=C\C(=O)COC(=O)Cn2nnc(-c3ccccc3)n2)C(C)(C)c2ccccc21 11.2 µM, CCC(C)NC(=O)CCS(=O)(=O)c1ccc(Br)s1 (stereo not drawn) 5.01 µM, O=S(=O)(c1ccc(F)cc1)N1CC2CCCN2c2ccc(C(F)(F)F)cc21 (stereo not drawn) 2.24 µM, CCOC(=O)c1c(C)nc2c(c1-c1ccccc1)C(=O)CC(C)(C)C2 7.08 µM, CC(=O)OCc1c(C(F)(F)F)nn(C)c1Sc1ccccc1 0.891 µM, Clc1ccc(CC[C@H](Cn2ccnc2)Sc2c(Cl)cccc2Cl)cc1 0.00251 µM, CN(Cc1ccco1)c1ncncc1-c1ccccc1Cl 0.794 µM, O=C(Nc1ccccc1C(=O)NCCc1ccccc1)c1ccco1 8.91 µM, CC(C)Cc1nc(N2CCN(C(=O)c3ccccc3)CC2)c(C#N)c2c1CCC2 2.51 µM

AC50, inactive:
Cc1cc(C)c(NC(=O)NC(=O)c2ccc(F)cc2)c(C)n1, c1ccc2c(c1)CCCc1cc(NCCN3CCOCC3)nnc1-2, CCOC(=O)C1CCCN(C(=O)CCn2nc(-c3ccccc3)ccc2=O)C1 (stereo not drawn), CC(C)(C)NC(=O)NC(=O)CSc1nnc2ccccn12, O=C(N/N=C(\c1ccccc1)c1cccnc1)C(O)(c1ccccc1)c1ccccc1, CC(=O)OCC(=O)[C@@]1(O)CC[C@@H]2[C@H]3CCC4=CC(=O)C=C[C@]4(C)[C@]3(F)[C@@H](O)C[C@@]21C, CC(C)C(NC(=O)C1CCCCC1)C(=O)NCc1ccccn1 (stereo not drawn), COc1ccc(NS(=O)(=O)c2ccc(I)cc2)cc1N1CCN(C)CC1, Cc1ccc(OC(=O)c2cccc(C(=O)Oc3ccc(C)cn3)n2)nc1, Cc1ccc(C(=O)c2cn(-c3ccc(F)c(Cl)c3)nn2)cc1, O=C(c1ccc(S(=O)(=O)N2CCCCCC2)cc1)N1CCC(CN2C(=O)c3cccc4cccc(c34)C2=O)CC1, COc1ccc(C2/C(=C(/O)c3ccccc3)C(=O)C(=O)N2c2ccccn2)c(OC)c1 (stereo not drawn), Cn1c(=O)n(C)c2cc(S(=O)(=O)O)ccc21, Cc1cc(C)nc(Nc2ncc(O)n2-c2ccccc2)n1, Cc1ccc(C(=O)NC(=S)NCC(=O)c2ccccc2)cc1, C[N+](C)(C)CCOC(N)=O, COc1cc(=O)n(C)c2c(OC[C@@H](O)C(C)(C)O)cccc12, O=C(Oc1ccc(C(=S)N2CCOCC2)cc1Br)c1cc(Cl)ccc1Cl, COC(=O)[C@@]1(Cc2ccccc2)[C@@H]2C(=CC(=O)[C@H]2CC(=O)C(=O)N(C)C)CN1C(=O)c1ccccc1, O=C(c1ccco1)N1CCC2(CCN(Cc3ccccc3)CC2)CC1, COc1ccc(-n2nc3cc(C)c(NC(=S)NC(=O)c4ccccc4C)cc3n2)cc1, O=C1Cc2c([nH]c3ccc(Br)cc23)-c2ccccc2N1

AC50, inactive and 15.8 µM (active):
Cc1cccc(C)c1NC(=O)C[N+](C)(C)C

activity, negative = inhibition, inactive:
O=C(O)c1ccccc1-c1ccccc1C(=O)Nc1ccc2c(c1)Cc1ccccc1-2 37.2% [at 11.4 µM], Cc1ccc(N=Nc2c(O)ccc3cc(S(=O)(=O)O)ccc23)cc1 6.68% [at 11.4 µM], Nc1ncnc2nc(N3CCN(CCO)CC3)[nH]c12 -15.5% [at 11.4 µM], Cc1ncn(-c2ccccc2O)c1C -11% [at 11.4 µM], O=C(O)[C@@H]1[C@@H](C(=O)NCc2cccnc2)[C@@H]2C=C[C@@H]1O2 6.83% [at 11.4 µM], CCOC(=O)N/N=C1/C[C@@H](O)[C@@H](O)[C@@H]2[C@@H]3C(=O)N(c4cccc(Oc5ccccc5)c4)C(=O)[C@H]3CC[C@@H]12 -10.2% [at 11.4 µM], C/C(CCN1CCc2nc(-c3ccccc3)c(-c3ccccc3)cc2C1)=N\OC[C@@H](O)COCc1ccco1 -21.9% [at 11.4 µM], Cc1cc(C)nc(NS(=O)(=O)c2ccc(N)cc2)n1 -5.99% [at 25.6 µM], CN[C@H]1[C@@H](O[C@@H]2[C@H](O[C@@H]3[C@@H](O)[C@@H](O)[C@@H](N=C(N)N)[C@@H](O)[C@@H]3N=C(N)N)O[C@H](C)[C@@]2(O)C=O)O[C@@H](CO)[C@@H](O)[C@H]1O 13.4% [at 25.6 µM], Cc1nnc(S(=O)(=O)c2ccc(N=Nc3c(N)nc(N)nc3N)cc2)s1 32.1% [at 11.4 µM]
